Results published in publication PMC5540273 (PLoS ONE, 2017).

Tests used:
Settings in all cases: concentration: 1 μM, replicates: in singlicate; n = 1
[1] = test system: SRMS
[2] = test system: SRPK1
[3] = test system: SRPK2
[4] = test system: SRPK3
[5] = test system: STK16
[6] = test system: STK33
[7] = test system: STK35
[8] = test system: STK36
[9] = test system: STK39
[10] = test system: SYK
[11] = test system: SgK110
[12] = test system: T1, TAK1
T1 construct: gene MAP3K7

[13] = test system: TAOK1
[14] = test system: TAOK2
[15] = test system: TAOK3
[16] = test system: TBK1
[17] = test system: TEC
[18] = test system: TESK1
[19] = test system: TGFBR1
[20] = test system: TGFBR2
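Note: KINOMEscan kinase panel screen.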

Q: What does the source list for `OCCOCCn1ccc2ncnc(Nc3ccc(Oc4cccc(Cl)c4)c(Cl)c3)c21`?
A: %Inh [1]: 0%; %Inh [2]: 0%; %Inh [3]: 0%; %Inh [4]: 0%; %Inh [5]: 0%; %Inh [6]: 0%; %Inh [7]: 0%; %Inh [8]: 0%; %Inh [9]: 0%; %Inh [10]: 26%; %Inh [11]: 0%; %Inh [12]: 0%; %Inh [13]: 0%; %Inh [14]: 0%; %Inh [15]: 0%; %Inh [16]: 7%; %Inh [17]: 0%; %Inh [18]: 0%; %Inh [19]: 7%; %Inh [20]: 0%

Q: For `CC(C)(C)OC(=O)NC1CCCN(c2cc(-c3ccc4c(N)n[nH]c4c3)nc(N)n2)C1` (stereo not drawn) [GSK2286096], which “%Inh” value [1] is on record?
A: Its value is 0%.

Q: What about the “%Inh” value [2] of the same compound?
A: Its value is 15%.

Q: What about the “%Inh” value [3] of the same compound?
A: Its value is 0%.

Q: What about the “%Inh” value [4] of the same compound?
A: Its value is 0%.

Q: And the “%Inh” value [5]?
A: Its value is 19%.

Q: And the “%Inh” value [6]?
A: Its value is 53%.

Q: What about the “%Inh” value [7] of the same compound?
A: The value was 0%.

Q: What about the “%Inh” value [8] of the same compound?
A: The value was 0%.

Q: What about the “%Inh” value [9] of the same compound?
A: The value was 0%.

Q: What about the “%Inh” value [10] of the same compound?
A: Its value is 0%.

Q: What about the “%Inh” value [11] of the same compound?
A: The value was 0%.

Q: What about the “%Inh” value [12] of the same compound?
A: The value was 0%.

Q: What about the “%Inh” value [13] of the same compound?
A: Its value is 0%.

Q: What about the “%Inh” value [14] of the same compound?
A: Its value is 0%.

Q: And the “%Inh” value [15]?
A: The value was 0%.

Q: What about the “%Inh” value [16] of the same compound?
A: The value was 74%.

Q: What about the “%Inh” value [17] of the same compound?
A: The value was 5%.

Q: And the “%Inh” value [18]?
A: Its value is 0%.

Q: What about the “%Inh” value [19] of the same compound?
A: Its value is 0%.

Q: And the “%Inh” value [20]?
A: The value was 0%.

Q: For `Cl.O=S(=O)(c1cccc(F)c1)c1ccc(Nc2ncnc3cc(Br)sc23)cc1Cl` [GSK306886], which “%Inh” value [1] is on record?
A: Its value is 0%.

Q: And the “%Inh” value [2]?
A: Its value is 100%.

Q: What about the “%Inh” value [3] of the same compound?
A: Its value is 0%.

Q: And the “%Inh” value [4]?
A: The value was 0%.

Q: And the “%Inh” value [5]?
A: The value was 25%.

Q: What about the “%Inh” value [6] of the same compound?
A: Its value is 0%.

Q: And the “%Inh” value [7]?
A: Its value is 0%.

Q: What about the “%Inh” value [8] of the same compound?
A: The value was 0%.

Q: What about the “%Inh” value [9] of the same compound?
A: Its value is 1%.

Q: What about the “%Inh” value [10] of the same compound?
A: The value was 5%.

Q: And the “%Inh” value [11]?
A: The value was 0%.

Q: And the “%Inh” value [12]?
A: Its value is 0%.

Q: What about the “%Inh” value [13] of the same compound?
A: The value was 0%.

Q: And the “%Inh” value [14]?
A: The value was 0%.

Q: And the “%Inh” value [15]?
A: Its value is 0%.

Q: And the “%Inh” value [16]?
A: The value was 9%.

Q: And the “%Inh” value [17]?
A: Its value is 0%.

Q: What about the “%Inh” value [18] of the same compound?
A: Its value is 0%.

Q: And the “%Inh” value [19]?
A: Its value is 7%.

Q: What about the “%Inh” value [20] of the same compound?
A: Its value is 0%.

Q: `Cc1cc(N2CCC(NS(=O)(=O)c3ccc(F)cc3)CC2)nc(Nc2cccc(C#N)c2)n1.O=C(O)C(F)(F)F` [GSK1653537] was tested. Which “%Inh” value [1] did it give?
A: The value was 0%.

Q: What about the “%Inh” value [2] of the same compound?
A: The value was 15%.

Q: What about the “%Inh” value [3] of the same compound?
A: The value was 0%.

Q: What about the “%Inh” value [4] of the same compound?
A: Its value is 18%.

Q: And the “%Inh” value [5]?
A: The value was 0%.

Q: And the “%Inh” value [6]?
A: The value was 0%.

Q: What about the “%Inh” value [7] of the same compound?
A: The value was 0%.

Q: What about the “%Inh” value [8] of the same compound?
A: The value was 0%.

Q: And the “%Inh” value [9]?
A: Its value is 1%.

Q: What about the “%Inh” value [10] of the same compound?
A: The value was 19%.

Q: What about the “%Inh” value [11] of the same compound?
A: The value was 6%.

Q: What about the “%Inh” value [12] of the same compound?
A: The value was 0%.

Q: What about the “%Inh” value [13] of the same compound?
A: Its value is 0%.

Q: What about the “%Inh” value [14] of the same compound?
A: The value was 0%.

Q: And the “%Inh” value [15]?
A: The value was 0%.

Q: And the “%Inh” value [16]?
A: Its value is 1%.

Q: What about the “%Inh” value [17] of the same compound?
A: The value was 0%.

Q: What about the “%Inh” value [18] of the same compound?
A: Its value is 9%.

Q: And the “%Inh” value [19]?
A: The value was 0%.

Q: What about the “%Inh” value [20] of the same compound?
A: The value was 11%.

Q: Which results are given for `CC(C)N1CCC(n2cnc(-c3ccc(F)cc3)c2-c2ccnc(N)n2)CC1` [SB-223132]?
A: %Inh [1]: 0%; %Inh [2]: 0%; %Inh [3]: 45%; %Inh [4]: 6%; %Inh [5]: 0%; %Inh [6]: 0%; %Inh [7]: 0%; %Inh [8]: 26%; %Inh [9]: 0%; %Inh [10]: 19%; %Inh [11]: 0%; %Inh [12]: 0%; %Inh [13]: 0%; %Inh [14]: 0%; %Inh [15]: 0%; %Inh [16]: 50%; %Inh [17]: 6%; %Inh [18]: 23%; %Inh [19]: 25%; %Inh [20]: 0%

Q: How did the “%Inh” value [1] turn out when `Cl.c1ccc(Cn2ccc3cc(Nc4ncnc5ccccc45)ccc32)cc1` [GW275568] was run?
A: The value was 15%.

Q: And the “%Inh” value [2]?
A: The value was 11%.

Q: What about the “%Inh” value [3] of the same compound?
A: Its value is 0%.

Q: What about the “%Inh” value [4] of the same compound?
A: Its value is 0%.

Q: And the “%Inh” value [5]?
A: Its value is 19%.

Q: And the “%Inh” value [6]?
A: The value was 0%.

Q: What about the “%Inh” value [7] of the same compound?
A: Its value is 0%.

Q: And the “%Inh” value [8]?
A: Its value is 20%.

Q: And the “%Inh” value [9]?
A: The value was 18%.

Q: And the “%Inh” value [10]?
A: The value was 26%.

Q: And the “%Inh” value [11]?
A: The value was 0%.

Q: And the “%Inh” value [12]?
A: The value was 6%.

Q: What about the “%Inh” value [13] of the same compound?
A: Its value is 0%.

Q: And the “%Inh” value [14]?
A: Its value is 23%.

Q: And the “%Inh” value [15]?
A: Its value is 0%.

Q: What about the “%Inh” value [16] of the same compound?
A: The value was 39%.

Q: What about the “%Inh” value [17] of the same compound?
A: The value was 4%.

Q: What about the “%Inh” value [18] of the same compound?
A: The value was 9%.

Q: And the “%Inh” value [19]?
A: The value was 29%.

Q: And the “%Inh” value [20]?
A: Its value is 0%.

Q: Which “%Inh” value [1] does the source give for `Fc1cccc(COc2ccc(Nc3ncnc4cc[nH]c34)cc2Cl)c1` here?
A: The value was 0%.

Q: What about the “%Inh” value [2] of the same compound?
A: The value was 8%.

Q: And the “%Inh” value [3]?
A: The value was 7%.

Q: What about the “%Inh” value [4] of the same compound?
A: Its value is 33%.

Q: And the “%Inh” value [5]?
A: The value was 20%.

Q: And the “%Inh” value [6]?
A: Its value is 15%.

Q: What about the “%Inh” value [7] of the same compound?
A: The value was 0%.

Q: And the “%Inh” value [8]?
A: The value was 33%.

Q: What about the “%Inh” value [9] of the same compound?
A: The value was 9%.

Q: And the “%Inh” value [10]?
A: Its value is 32%.

Q: What about the “%Inh” value [11] of the same compound?
A: Its value is 0%.

Q: What about the “%Inh” value [12] of the same compound?
A: The value was 8%.

Q: And the “%Inh” value [13]?
A: Its value is 0%.

Q: And the “%Inh” value [14]?
A: Its value is 0%.

Q: And the “%Inh” value [15]?
A: The value was 0%.

Q: And the “%Inh” value [16]?
A: Its value is 4%.

Q: What about the “%Inh” value [17] of the same compound?
A: The value was 18%.

Q: And the “%Inh” value [18]?
A: Its value is 0%.

Q: What about the “%Inh” value [19] of the same compound?
A: The value was 9%.

Q: And the “%Inh” value [20]?
A: Its value is 0%.

Q: What does the source list for `O=C(Nc1ccccc1)Nc1ccc(Oc2ccc3nccn3n2)cc1`?
A: %Inh [1]: 3%; %Inh [2]: 28%; %Inh [3]: 16%; %Inh [4]: 16%; %Inh [5]: 0%; %Inh [6]: 9%; %Inh [7]: 0%; %Inh [8]: 0%; %Inh [9]: 0%; %Inh [10]: 6%; %Inh [11]: 27%; %Inh [12]: 0%; %Inh [13]: 0%; %Inh [14]: 5%; %Inh [15]: 0%; %Inh [16]: 34%; %Inh [17]: 10%; %Inh [18]: 11%; %Inh [19]: 0%; %Inh [20]: 27%

Q: How did the “%Inh” value [1] turn out when `Fc1ccc(-c2ncn(CCCNCc3ccccc3)c2-c2ccncc2)cc1` was run?
A: Its value is 0%.

Q: What about the “%Inh” value [2] of the same compound?
A: The value was 31%.

Q: And the “%Inh” value [3]?
A: The value was 4%.

Q: What about the “%Inh” value [4] of the same compound?
A: The value was 23%.

Q: What about the “%Inh” value [5] of the same compound?
A: The value was 0%.

Q: What about the “%Inh” value [6] of the same compound?
A: The value was 0%.

Q: And the “%Inh” value [7]?
A: Its value is 0%.

Q: And the “%Inh” value [8]?
A: The value was 20%.

Q: What about the “%Inh” value [9] of the same compound?
A: The value was 0%.

Q: And the “%Inh” value [10]?
A: Its value is 23%.

Q: And the “%Inh” value [11]?
A: The value was 12%.

Q: What about the “%Inh” value [12] of the same compound?
A: Its value is 29%.

Q: What about the “%Inh” value [13] of the same compound?
A: Its value is 5%.

Q: What about the “%Inh” value [14] of the same compound?
A: Its value is 0%.

Q: And the “%Inh” value [15]?
A: Its value is 0%.

Q: And the “%Inh” value [16]?
A: The value was 25%.

Q: And the “%Inh” value [17]?
A: Its value is 8%.

Q: And the “%Inh” value [18]?
A: The value was 6%.

Q: What about the “%Inh” value [19] of the same compound?
A: Its value is 0%.

Q: And the “%Inh” value [20]?
A: Its value is 10%.
